Assay results as given in PubChem BioAssay (Tox21).
Records with an inconclusive call do not appear. Calls of active or inactive are those of the source. Unless noted, calls come from the whole dose curve; as a rule, active = well fitted curve in the direction sought with a large enough effect in the repeat runs; inconclusive = weak or mixed curves; inactive = no such curve, though single readings can be large; an effect the other way counts as inactive or inconclusive.

Experiments:
[1] = qHTS assay for small molecule agonists of the p53 signaling pathway (AID 651631; calls by dose curve; note: nearly all actives have a fitted effect of over 15% in size)
Method in brief: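 Read-out is beta-lactamase FRET fluorescence measured 2 h after substrate addition at room temperature, in HCT-116 cells with a p53 response element-driven reporter exposed to compounds for 16 h at 37 °C.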

[2] = qHTS assay for small molecules that induce genotoxicity in human embryonic kidney cells expressing luciferase-tagged ATAD5 (AID 651632); note: nearly all actives have a fitted effect of over 15% in size
Method in brief: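 A rise in luciferase signal from ATAD5-tagged HEK293T cells marks genetic stress. Cells were exposed to compounds for 16 hr at 37C, 5% CO2, then luciferase was quantified after a 30 min room-temperature incubation with Amplite.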

[3] = qHTS assay for small molecule agonists of the p53 signaling pathway - cell viability (AID 651633; calls by dose curve;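 note: p53RE-bla HCT reporter cells with a stable beta-lactamase p53 reporter; series mostly up to about 83 µM; nearly all actives have a fitted effect of over 30% in size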)
Method in brief: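 p53RE-bla cells were treated with compound for 16 hours at 37 C. Cytotoxicity was then measured as CellTiter-Glo luminescence after 30 min at room temperature.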

[4] = qHTS assay for small molecules that induce genotoxicity in human embryonic kidney cells expressing luciferase-tagged ATAD5 - cell viability (AID 651634; calls by dose curve; note: nearly all actives have a fitted effect of over 25% in size)
Method in brief: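 Cytotoxicity counter-readout: after 15.5 hr compound treatment at 37C, live-cell protease activity in ATAD5-luciferase HEK293T cells measured by CellTiter-Fluor fluorescence, 30 min development at 37C.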

[5] = qHTS assay for small molecule disruptors of the mitochondrial membrane potential - cell viability (AID 720634; calls by dose curve;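 note: human HepG2 liver cancer cells; series mostly up to about 83 µM; nearly all actives have a fitted effect of over 20% in size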)
Method in brief: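 Cytotoxicity was quantified from ATP content by CellTiter-Glo luminescence in the same wells as the MMP dye read-out. HepG2 (2,000 cells/well) were plated overnight and exposed to compounds for 1 hr at 37 C.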

[6] = qHTS assay to test for compound auto fluorescence at 590 nm (red) in HepG2 cells (AID 720674)
Method in brief: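 HepG2 cells, 2,000 per well in MEM with 10% FBS, attached overnight at 37 C, then got 23 nL compound or DMSO. After 1 hr at 37 C, 5% CO2, red fluorescence was read at 540/590 nm against Rose Bengal sodium as reference.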

[7] = qHTS assay to test for compound auto fluorescence at 535 nm (green) in HepG2 cells (AID 720675)
[8] = qHTS assay to test for compound auto fluorescence at 460 nm (blue) in HEK293 cells (AID 720678)
Method in brief: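 HEK293, 2,000 cells/well, 10% dialyzed FBS; attach 4-5 hr 37C; pin compound or DMSO; o/n 37C/5% CO2; fluorescence 405/460 nm; triamterene-equivalent units.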

[9] = qHTS assay to test for compound auto fluorescence at 590 nm (red) in HEK293 cells (AID 720679)
Method in brief: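 Intensity at 540nm excitation and 590nm emission is reported as Rose Bengal sodium-equivalent autofluorescence. Measurements followed overnight exposure (37C, 5% CO2) of HEK293 cells, 2,000 per well, to 23 nL compound.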

[10] = qHTS assay to test for compound auto fluorescence at 535 nm (green) in HEK293 cells (AID 720680)
[11] = qHTS assay to test for compound auto fluorescence at 460 nm (blue) in HEK293 cell free culture (AID 720681)
Method in brief: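 Compounds were added to cell-free DMEM with 10% FBS and fluorescence read directly. The blue channel used 405 nm excitation and 460 nm emission, with triamterene as the reference fluorophore.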

[12] = qHTS assay to test for compound auto fluorescence at 535 nm (green) in HEK293 cell free culture (AID 720682)
Method in brief: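 Fluorescein serves as the green reference fluorophore; each compound's intrinsic emission at 535 nm (excitation 485 nm) is reported as an equivalent amount of that dye, measured in serum-containing DMEM without cells.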

[13] = qHTS assay to test for compound auto fluorescence at 590 nm (red) in HEK293 cell free culture (AID 720683)
Method in brief: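 Cell-free wells of DMEM with 10% FBS received compound, and intrinsic fluorescence was read at excitation/emission 540/590 nm. Values expressed as equivalence to Rose Bengal sodium.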

[14] = qHTS assay to test for compound auto fluorescence at 590 nm (red) in HepG2 cell free culture (AID 720684)
Method in brief: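 Rose Bengal sodium served as the reference for red signal. Test compounds were dispensed into serum-containing MEM (10% FBS) without cells, and plates were read at 540/590 nm.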

[15] = qHTS assay to test for compound auto fluorescence at 460 nm (blue) in HepG2 cell free culture (AID 720685)
Method in brief: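 Cell-free plates of MEM plus 10% FBS received 23 nL compound or DMSO vehicle; blue-channel (405/460 nm) intensity scored against triamterene as reference fluorophore.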

[16] = qHTS assay to test for compound auto fluorescence at 535 nm (green) in HepG2 cell free culture (AID 720686)
[17] = qHTS assay to test for compound auto fluorescence at 460 nm (blue) in HepG2 cells (AID 720687)
Method in brief: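 HepG2 cells in MEM with 10% FBS, attached overnight at 37 C, were exposed to compound or DMSO for 1 hr at 37 C, 5% CO2. Blue fluorescence was read at 405/460 nm, with triamterene as reference fluorophore.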

[18] = target: Glucocorticoid receptor (Homo sapiens) (UniProt P04150); experiment: qHTS assay to identify small molecule agonists of the glucocorticoid receptor (GR) signaling pathway (AID 720691; active = well fitted activation curve with a large enough effect in the signal ratio in the repeat runs, not every such curve was filed as active; the % refers to the signal ratio)
Chain of Glucocorticoid receptor (Homo sapiens) (P04150 whole entry, looked up): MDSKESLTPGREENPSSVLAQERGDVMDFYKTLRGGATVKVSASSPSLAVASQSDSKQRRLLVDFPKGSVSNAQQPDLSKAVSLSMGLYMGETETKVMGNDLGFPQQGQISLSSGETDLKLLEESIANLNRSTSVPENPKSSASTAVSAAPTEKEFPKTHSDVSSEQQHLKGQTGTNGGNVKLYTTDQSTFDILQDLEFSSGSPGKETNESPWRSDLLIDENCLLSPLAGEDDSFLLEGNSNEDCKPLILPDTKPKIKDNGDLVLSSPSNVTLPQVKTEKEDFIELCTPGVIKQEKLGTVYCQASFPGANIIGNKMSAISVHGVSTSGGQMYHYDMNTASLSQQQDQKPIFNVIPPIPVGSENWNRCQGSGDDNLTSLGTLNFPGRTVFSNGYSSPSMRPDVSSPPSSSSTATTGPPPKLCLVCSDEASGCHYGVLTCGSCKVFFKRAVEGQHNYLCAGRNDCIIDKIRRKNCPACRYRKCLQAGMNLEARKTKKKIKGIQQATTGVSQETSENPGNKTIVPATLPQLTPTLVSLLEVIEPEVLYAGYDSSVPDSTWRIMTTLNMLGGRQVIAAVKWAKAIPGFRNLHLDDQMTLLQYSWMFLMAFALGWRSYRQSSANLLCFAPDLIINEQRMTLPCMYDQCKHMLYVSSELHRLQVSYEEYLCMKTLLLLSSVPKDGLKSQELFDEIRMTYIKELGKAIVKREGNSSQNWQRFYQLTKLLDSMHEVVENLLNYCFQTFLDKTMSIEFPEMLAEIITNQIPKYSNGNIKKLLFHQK
Method in brief: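 Agonist-mode qHTS in HeLa cells stably expressing a glucocorticoid-response-element beta-lactamase reporter. Fluorescence intensity read with FRET substrate (2 h, room temperature) after 18 h compound treatment at 37 C.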

[19] = target: Glucocorticoid receptor (Homo sapiens) (UniProt P04150); experiment: qHTS assay to identify small molecule antagonists of the glucocorticoid receptor (GR) signaling pathway (AID 720692; active = well fitted inhibition curve with a large enough effect in the signal ratio in the repeat runs, not every such curve was filed as active; the % refers to the signal ratio)
Method in brief: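 Inhibition of dexamethasone-driven (5 nM final) beta-lactamase expression was measured in GRE-reporter HeLa cells over 18 h at 37C. Fluorescence was read after 2 h with the B/G FRET substrate at room temperature.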

[20] = qHTS assay to identify small molecule antagonists of the glucocorticoid receptor (GR) signaling pathway - cell viability counter screen (AID 720693); note: nearly all actives have a fitted effect of over 55% in size
[21] = qHTS assay for identifying genotoxic compounds that show differential cytotoxicity against isogenic chicken DT40 cell lines with known DNA damage response pathways - wild type cell line (AID 743012); note: nearly all actives have a fitted effect of over 60% in size
Method in brief: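 Viability by ATP luminescence (CellTiter-Glo, 30 min RT) after 40 h compound treatment at 37 C/5% CO2, using 300 parental DNA repair-proficient DT40 cells per well.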

[22] = qHTS assay for identifying genotoxic compounds that show differential cytotoxicity against isogenic chicken DT40 cell lines with known DNA damage response pathways - Rev3 mutant cell line (AID 743014); note: nearly all actives have a fitted effect of over 55% in size
[23] = qHTS assay for identifying genotoxic compounds that show differential cytotoxicity against isogenic chicken DT40 cell lines with known DNA damage response pathways - Rad54/Ku70 mutant cell line (AID 743015); note: nearly all actives have a fitted effect of over 60% in size
[24] = qHTS assay to identify small molecule antagonists of the androgen receptor (AR) signaling pathway - cell viability counter screen (AID 743033; note: nearly all actives have a fitted effect of over 45% in size)
[25] = target: Androgen receptor (Homo sapiens) (UniProt P10275); experiment: qHTS assay to identify small molecule antagonists of the androgen receptor (AR) signaling pathway (AID 743035; active = well fitted inhibition curve with a large enough effect in the signal ratio in the repeat runs, not every such curve was filed as active; the % refers to the signal ratio)
Chain of Androgen receptor (Homo sapiens) (P10275 whole entry, looked up): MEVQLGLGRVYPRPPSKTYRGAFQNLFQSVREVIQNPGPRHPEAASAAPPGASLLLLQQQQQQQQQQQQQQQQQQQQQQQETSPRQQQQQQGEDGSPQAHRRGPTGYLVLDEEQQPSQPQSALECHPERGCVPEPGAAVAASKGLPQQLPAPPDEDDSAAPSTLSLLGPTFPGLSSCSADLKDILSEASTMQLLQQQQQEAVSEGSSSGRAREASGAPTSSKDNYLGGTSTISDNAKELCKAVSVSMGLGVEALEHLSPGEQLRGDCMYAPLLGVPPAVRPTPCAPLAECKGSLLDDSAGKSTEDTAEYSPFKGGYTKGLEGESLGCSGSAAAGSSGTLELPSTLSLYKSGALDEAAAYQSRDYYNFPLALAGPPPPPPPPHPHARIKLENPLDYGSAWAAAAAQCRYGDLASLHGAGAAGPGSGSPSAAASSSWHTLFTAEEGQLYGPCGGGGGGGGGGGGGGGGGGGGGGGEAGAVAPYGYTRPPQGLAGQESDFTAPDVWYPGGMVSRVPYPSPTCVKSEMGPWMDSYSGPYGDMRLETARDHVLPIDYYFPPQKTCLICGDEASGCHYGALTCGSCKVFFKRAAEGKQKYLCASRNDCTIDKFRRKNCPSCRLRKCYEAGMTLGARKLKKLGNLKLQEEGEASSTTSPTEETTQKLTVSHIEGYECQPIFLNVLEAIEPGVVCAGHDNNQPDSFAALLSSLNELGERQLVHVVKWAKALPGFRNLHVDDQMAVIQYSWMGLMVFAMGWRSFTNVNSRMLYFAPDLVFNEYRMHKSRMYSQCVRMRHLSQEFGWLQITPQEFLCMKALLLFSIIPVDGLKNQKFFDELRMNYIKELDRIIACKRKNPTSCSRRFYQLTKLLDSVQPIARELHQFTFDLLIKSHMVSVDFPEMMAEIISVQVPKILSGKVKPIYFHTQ
Method in brief: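 Antagonist mode: AR-bla HEK293 cells co-treated with test compounds and agonist R1881 for 16 h at 37C, 5% CO2. Beta-lactamase activity read as FRET fluorescence after 2 h room-temperature substrate loading.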

[26] = target: Androgen receptor (Homo sapiens) (UniProt P10275); experiment: qHTS assay to identify small molecule agonists of the androgen receptor (AR) signaling pathway (AID 743036; active = well fitted activation curve with a large enough effect in the signal ratio in the repeat runs, with a control signal flat, not every such curve was filed as active; the % refers to the signal ratio)
Method in brief: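 Fluorescence from a beta-lactamase FRET substrate served as read-out in AR-UAS-bla GripTite HEK293 cells. Cells were treated with DMSO-dissolved compounds for 16 h at 37C, then with LiveBLAzer B/G substrate for 2 h at room temperature.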

Measured: Potency

CCCCCN(C)CCC(O)(P(=O)(O)O)P(=O)(O)O
inactive: all assays above
